Source: PubChem BioAssay (NCI)
Compounds without any hit were thinned out: in the full panel of roughly 83,000, 20% have a hit.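 Plates (96-well) were seeded with cells, treated with compound at one concentration, and incubated for 48 hours before percent growth was determined.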 Active and inactive are the calls of the source. Rule for the calls: active = growth percent below 10; inactive = the rest.

How the values were obtained:
Assay in all cases: NCI-60 one-dose screen, 48 h (100 = growth as untreated, 0 = no growth, -100 = all killed)
Details in all cases: 10 µM unless noted
SK-MEL-2 melanoma = tested on: SK-MEL-2 melanoma
EKVX NSCLC = tested on: EKVX NSCLC
SN12C renal = tested on: SN12C renal
UO-31 renal = tested on: UO-31 renal
TK-10 renal = tested on: TK-10 renal
ACHN renal = tested on: ACHN renal
A498 renal = tested on: A498 renal
CCRF-CEM leukemia = tested on: CCRF-CEM leukemia
MOLT-4 leukemia = tested on: MOLT-4 leukemia
SR leukemia = tested on: SR leukemia
RPMI-8226 leukemia = tested on: RPMI-8226 leukemia
OVCAR-8 ovarian = tested on: OVCAR-8 ovarian
OVCAR-5 ovarian = tested on: OVCAR-5 ovarian
OVCAR-4 ovarian = tested on: OVCAR-4 ovarian
SK-OV-3 ovarian = tested on: SK-OV-3 ovarian
IGROV1 ovarian = tested on: IGROV1 ovarian
OVCAR-3 ovarian = tested on: OVCAR-3 ovarian
HS 578T breast = tested on: HS 578T breast
NCI/ADR-RES ovarian = tested on: NCI/ADR-RES ovarian
T-47D breast = tested on: T-47D breast

Measured: growth

CC(=O)OC[C@]12CC[C@@H](c3cn(Cc4ccc(Cn5cc([C@@H]6CC[C@]7(COC(C)=O)CC[C@]8(C)[C@H](CC[C@@H]9[C@@]%10(C)CC[C@H](OC(C)=O)C(C)(C)[C@@H]%10CC[C@]98C)[C@@H]67)nn5)cc4)nn3)[C@@H]1[C@H]1CC[C@@H]3[C@@]4(C)CC[C@H](OC(C)=O)C(C)(C)[C@@H]4CC[C@@]3(C)[C@]1(C)CC2
inactive: SK-MEL-2 melanoma 97% | EKVX NSCLC 104% | SN12C renal 106% | UO-31 renal 90.7% | TK-10 renal 95.1% | ACHN renal 97.1% | A498 renal 105% | CCRF-CEM leukemia 102% | MOLT-4 leukemia 97.1% | SR leukemia 98% | RPMI-8226 leukemia 108% | OVCAR-8 ovarian 92% | OVCAR-5 ovarian 102% | OVCAR-4 ovarian 109% | SK-OV-3 ovarian 100% | IGROV1 ovarian 105% | OVCAR-3 ovarian 97.4% | HS 578T breast 97.2% | NCI/ADR-RES ovarian 102% | T-47D breast 87.1%

Cc1nccc2c3ccc(OCc4cn(-c5ccccc5)nn4)cc3n(CCCc3ccccc3)c12
inactive: SK-MEL-2 melanoma 91.7% | EKVX NSCLC 69.9% | SN12C renal 75.6% | UO-31 renal 54.6% | TK-10 renal 71.6% | ACHN renal 72% | A498 renal 53.8% | CCRF-CEM leukemia 77.4% | MOLT-4 leukemia 35.3% | SR leukemia 33.5% | RPMI-8226 leukemia 31.6% | OVCAR-8 ovarian 55.6% | OVCAR-5 ovarian 91.2% | OVCAR-4 ovarian 71.2% | SK-OV-3 ovarian 69.7% | IGROV1 ovarian 89.1% | OVCAR-3 ovarian 68.6% | HS 578T breast 65.5% | NCI/ADR-RES ovarian 70.4% | T-47D breast 78.4%

COc1cc(N=Nc2cc(S(=O)(=O)O)cc3cc(S(=O)(=O)O)cc(O)c23)c(C)cc1N=Nc1c(S(=O)(=O)O)cc2cc(Nc3ccccc3)ccc2c1O
inactive: SK-MEL-2 melanoma 103% | EKVX NSCLC 107% | SN12C renal 103% | UO-31 renal 81.3% | TK-10 renal 91.1% | ACHN renal 108% | A498 renal 108% | CCRF-CEM leukemia 100% | MOLT-4 leukemia 86.8% | SR leukemia 76.5% | RPMI-8226 leukemia 103% | OVCAR-8 ovarian 106% | OVCAR-5 ovarian 111% | OVCAR-4 ovarian 97.8% | SK-OV-3 ovarian 102% | IGROV1 ovarian 96.6% | OVCAR-3 ovarian 97.2% | HS 578T breast 108% | NCI/ADR-RES ovarian 110% | T-47D breast 93.4%

COc1ccc(C2=NN(c3ccc(S(N)(=O)=O)cc3)C(c3ccc(Cl)cc3)C2)c(O)c1 (stereo not given)
inactive: SK-MEL-2 melanoma 87.9% | EKVX NSCLC 56% | SN12C renal 73% | UO-31 renal 60.3% | TK-10 renal 53.7% | ACHN renal 65% | A498 renal 47.2% | CCRF-CEM leukemia 26.8% | MOLT-4 leukemia 32.5% | SR leukemia 16.1% | OVCAR-8 ovarian 54.6% | OVCAR-5 ovarian 78.3% | OVCAR-4 ovarian 50.5% | SK-OV-3 ovarian 85.3% | IGROV1 ovarian 50.1% | OVCAR-3 ovarian 58.6% | HS 578T breast 70.5% | NCI/ADR-RES ovarian 52.5% | T-47D breast 33.8%
active: RPMI-8226 leukemia 4.28%

COc1ccc2[nH]c(-c3ccccc3)c(C=C(C#N)C#N)c2c1
active: CCRF-CEM leukemia 2.26% | MOLT-4 leukemia 0.472% | SR leukemia -5.05% | RPMI-8226 leukemia -50.2% | OVCAR-3 ovarian 7.4% | NCI/ADR-RES ovarian -4.6%
inactive: SK-MEL-2 melanoma 24.1% | EKVX NSCLC 33.3% | SN12C renal 59% | UO-31 renal 53.1% | TK-10 renal 41.5% | ACHN renal 54.2% | A498 renal 21% | OVCAR-8 ovarian 48.2% | OVCAR-5 ovarian 65.7% | OVCAR-4 ovarian 35% | SK-OV-3 ovarian 51.2% | IGROV1 ovarian 49.5% | HS 578T breast 40.9% | T-47D breast 26.4%

N#CCNc1ccc(C(=O)O)cc1
inactive: SK-MEL-2 melanoma 108% | EKVX NSCLC 104% | SN12C renal 103% | UO-31 renal 101% | TK-10 renal 97.4% | ACHN renal 111% | A498 renal 106% | CCRF-CEM leukemia 99.3% | MOLT-4 leukemia 96.3% | SR leukemia 99.2% | RPMI-8226 leukemia 102% | OVCAR-8 ovarian 102% | OVCAR-5 ovarian 120% | OVCAR-4 ovarian 117% | SK-OV-3 ovarian 105% | IGROV1 ovarian 103% | OVCAR-3 ovarian 110% | HS 578T breast 105% | NCI/ADR-RES ovarian 105% | T-47D breast 99.2%

COc1cc([C@H](C)c2ccc3ccccc3c2)cc(OC)c1OC
inactive: SK-MEL-2 melanoma 28.3% | EKVX NSCLC 30.9% | SN12C renal 48.3% | UO-31 renal 42.1% | TK-10 renal 61.4% | ACHN renal 35.1% | A498 renal 12.7% | CCRF-CEM leukemia 16% | MOLT-4 leukemia 13.5% | SR leukemia 23.5% | RPMI-8226 leukemia 15.9% | OVCAR-8 ovarian 23.2% | OVCAR-5 ovarian 62.1% | OVCAR-4 ovarian 40.6% | SK-OV-3 ovarian 31% | IGROV1 ovarian 36% | HS 578T breast 30.2% | NCI/ADR-RES ovarian 17.9% | T-47D breast 42.2%
active: OVCAR-3 ovarian -19.7%

COc1cccc(C(=O)OCCn2nc3c4c(cccc42)C(=O)c2ccccc2-3)c1O
inactive: SK-MEL-2 melanoma 78.7% | EKVX NSCLC 56.1% | SN12C renal 41.5% | UO-31 renal 62.6% | TK-10 renal 85.5% | ACHN renal 56.6% | A498 renal 81.7% | CCRF-CEM leukemia 18.3% | MOLT-4 leukemia 29.7% | SR leukemia 21.2% | RPMI-8226 leukemia 30% | OVCAR-8 ovarian 56.7% | OVCAR-5 ovarian 69.3% | OVCAR-4 ovarian 59.8% | SK-OV-3 ovarian 120% | IGROV1 ovarian 44.9% | HS 578T breast 20.1% | NCI/ADR-RES ovarian 22.5% | T-47D breast 40.8%
active: OVCAR-3 ovarian 3.88%

Oc1ccc(CNNc2ccnc3c(O)cccc23)c2cccnc12
active: EKVX NSCLC 8.17% | NCI/ADR-RES ovarian 6.61%
inactive: SK-MEL-2 melanoma 31.4% | SN12C renal 45.4% | UO-31 renal 23.7% | TK-10 renal 30.7% | ACHN renal 15.2% | A498 renal 74.7% | CCRF-CEM leukemia 18.7% | MOLT-4 leukemia 13.4% | SR leukemia 20.4% | RPMI-8226 leukemia 22.2% | OVCAR-8 ovarian 20.8% | OVCAR-5 ovarian 59.1% | OVCAR-4 ovarian 34.4% | SK-OV-3 ovarian 27.6% | IGROV1 ovarian 35.1% | OVCAR-3 ovarian 37.8% | HS 578T breast 47.7% | T-47D breast 29.6%

COc1cc(C(=O)N2CCN(c3ccccc3OC)CC2)c(NC(=O)c2cnccn2)cc1OCc1ccccc1
active: CCRF-CEM leukemia -44%
inactive: SK-MEL-2 melanoma 85.7% | EKVX NSCLC 57.2% | SN12C renal 88.6% | UO-31 renal 39% | TK-10 renal 102% | ACHN renal 92.5% | A498 renal 84.9% | MOLT-4 leukemia 52.4% | SR leukemia 60.7% | RPMI-8226 leukemia 65.9% | OVCAR-8 ovarian 91.1% | OVCAR-5 ovarian 90.8% | OVCAR-4 ovarian 79% | SK-OV-3 ovarian 90.2% | IGROV1 ovarian 63.9% | OVCAR-3 ovarian 92.7% | HS 578T breast 103% | NCI/ADR-RES ovarian 78.9% | T-47D breast 66.8%

CC(C)C[C@H](C(=O)O)N(C)C(=O)[C@@H]1CCCN1C(=O)[C@H](C)OC(=O)[C@H](CCC(N)=O)NC(=O)[C@@H]1CCC(=O)N1
inactive: SK-MEL-2 melanoma 110% | EKVX NSCLC 94.1% | SN12C renal 97.1% | UO-31 renal 88.3% | TK-10 renal 105% | ACHN renal 106% | A498 renal 107% | CCRF-CEM leukemia 102% | MOLT-4 leukemia 111% | SR leukemia 94.4% | RPMI-8226 leukemia 108% | OVCAR-8 ovarian 103% | OVCAR-5 ovarian 100% | OVCAR-4 ovarian 86.8% | SK-OV-3 ovarian 92.8% | IGROV1 ovarian 114% | OVCAR-3 ovarian 103% | HS 578T breast 107% | NCI/ADR-RES ovarian 111% | T-47D breast 86.8%

S=C(Nc1ccccc1)c1ccccn1
active: IGROV1 ovarian 1.38%
inactive: SK-MEL-2 melanoma 103% | EKVX NSCLC 93.1% | SN12C renal 85.9% | UO-31 renal 57% | TK-10 renal 109% | ACHN renal 93.5% | A498 renal 91.4% | CCRF-CEM leukemia 37.5% | MOLT-4 leukemia 80% | SR leukemia 56.1% | RPMI-8226 leukemia 56.5% | OVCAR-8 ovarian 91.2% | OVCAR-5 ovarian 88.9% | OVCAR-4 ovarian 100% | SK-OV-3 ovarian 90.9% | OVCAR-3 ovarian 67.7% | HS 578T breast 101% | NCI/ADR-RES ovarian 93.1% | T-47D breast 96.6%

C=C(C)[C@@H]1CC[C@]2(C(=O)OCCOCCOCC[P+](c3ccccc3)(c3ccccc3)c3ccccc3)CC[C@]3(C)[C@H](CC[C@@H]4[C@@]5(C)CC[C@H](OC(C)=O)C(C)(C)[C@@H]5CC[C@]43C)[C@@H]12
active: SK-MEL-2 melanoma -75.6% | EKVX NSCLC -74.8% | SN12C renal -89.9% | UO-31 renal -95.1% | TK-10 renal -87.1% | ACHN renal -96.7% | A498 renal -94% | CCRF-CEM leukemia -41% | MOLT-4 leukemia -77.9% | SR leukemia -49.2% | RPMI-8226 leukemia -63.9% | OVCAR-8 ovarian -78.2% | OVCAR-5 ovarian -86.2% | OVCAR-4 ovarian -82.1% | SK-OV-3 ovarian -94.5% | IGROV1 ovarian -83.9% | OVCAR-3 ovarian -95.8% | HS 578T breast -48.3% | NCI/ADR-RES ovarian 4.3% | T-47D breast -76.7%

O=CN1N=C(c2ccc(Cl)cc2)CC1c1cccc(Nc2ccnc3cc(C(F)(F)F)ccc23)c1 (stereo not given)
inactive: SK-MEL-2 melanoma 58% | EKVX NSCLC 58.7% | SN12C renal 87.7% | UO-31 renal 48.5% | TK-10 renal 71% | ACHN renal 61.2% | A498 renal 58.6% | CCRF-CEM leukemia 51.7% | MOLT-4 leukemia 33.8% | SR leukemia 30% | RPMI-8226 leukemia 26.4% | OVCAR-8 ovarian 52.8% | OVCAR-5 ovarian 99.7% | OVCAR-4 ovarian 36.1% | SK-OV-3 ovarian 72.4% | IGROV1 ovarian 74.2% | OVCAR-3 ovarian 62.2% | HS 578T breast 87.7% | NCI/ADR-RES ovarian 55.4% | T-47D breast 42.6%

N#Cc1c(NC(=O)c2cccs2)[n+]([O-])c2cc(C(F)(F)F)ccc2[n+]1[O-]
inactive: SK-MEL-2 melanoma 55.8% | EKVX NSCLC 87.1% | SN12C renal 108% | UO-31 renal 80.5% | TK-10 renal 104% | ACHN renal 102% | A498 renal 123% | CCRF-CEM leukemia 94.7% | MOLT-4 leukemia 75.9% | SR leukemia 79.8% | RPMI-8226 leukemia 95.5% | OVCAR-8 ovarian 95.4% | OVCAR-5 ovarian 111% | OVCAR-4 ovarian 94.1% | SK-OV-3 ovarian 97.2% | OVCAR-3 ovarian 81.9% | HS 578T breast 84.5% | NCI/ADR-RES ovarian 107% | T-47D breast 90.2%
active: IGROV1 ovarian -54.2%
